What all share (format): functional
Experiment [1] has as its target Solute carrier family 2, facilitated glucose transporter member 1 (Homo sapiens) (UniProt P11166). In words: ST_JUDE_LEISH: Cytotoxicity at 2uM final concentration against transgenic Leishmania Mexicana promastigotes LmGLUT1 that are glucose transport deficient and complemented with the human glucose transporter GLUT1. Activity is measured by DNA content using SYBR green in vitro.

For experiment [2], the target named is Hexose transporter 1 (Plasmodium falciparum) (UniProt O97467). In words: ST_JUDE_LEISH: Cytotoxicity at 2uM final concentration against transgenic Leishmania Mexicana promastigotes LmPfHT that are glucose transport deficient and complemented with the Plasmodium falciparum hexose transporter. Activity is measured by DNA content using SYBR green in vitro.
The target in experiment [3] is Glucose transporter (Leishmania mexicana) (UniProt O61059). As to the kind of experiment: ST_JUDE_LEISH: Cytotoxicity at 2uM final concentration against transgenic Leishmania Mexicana promastigotes LmGT2 that are glucose transport deficient and complemented with the L. Mexicana glucose transporter 2. Activity is measured by DNA content using SYBR green in vitro.

Solute carrier family 2, facilitated glucose transporter member 1 (Homo sapiens), sequence (P11166 whole entry): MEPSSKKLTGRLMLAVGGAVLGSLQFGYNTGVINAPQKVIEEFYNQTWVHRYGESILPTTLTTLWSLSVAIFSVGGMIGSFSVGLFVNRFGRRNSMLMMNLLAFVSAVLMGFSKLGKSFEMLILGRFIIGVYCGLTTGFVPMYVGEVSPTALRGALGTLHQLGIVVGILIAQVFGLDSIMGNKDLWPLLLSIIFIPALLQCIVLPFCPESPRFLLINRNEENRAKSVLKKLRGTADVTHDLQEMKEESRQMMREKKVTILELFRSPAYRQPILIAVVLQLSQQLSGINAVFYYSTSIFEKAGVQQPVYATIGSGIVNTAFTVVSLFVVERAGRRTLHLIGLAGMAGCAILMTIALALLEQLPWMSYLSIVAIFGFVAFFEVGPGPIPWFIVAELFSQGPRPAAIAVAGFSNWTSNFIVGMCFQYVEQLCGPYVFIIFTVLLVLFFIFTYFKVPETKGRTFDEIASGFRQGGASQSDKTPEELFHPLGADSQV

As for `Cc1ccccc1C1CCN(c2ccc(C(=O)Nc3ccc(F)cc3)cn2)CC1`, the inhibition in experiment [1] is 4.93%; in experiment [2] it was -0.36%; in experiment [3] it was 5.56%.
Take `Fc1cc(Cl)ccc1Nc1ccnc2cc(-c3ccc(CN4CCCCC4)o3)ccc12`: the values for the inhibition in experiment [1], in experiment [2] and in experiment [3] were 2.55%, 1.59% and 0.77%, respectively.
In the case of `COc1cccc(C(O)CNc2ccnc(Nc3cccc(-c4csc(C)n4)c3)n2)c1` (stereo unspecified), the inhibition in experiment [1] is 1.26%; in experiment [2], -0.04%; in experiment [3], 1.05%.
Consider `Cc1ccc(C(CC(=O)Nc2nccs2)c2ccc(OC(C)C)cc2)cc1` (stereo unspecified), for which the inhibition is -1.83% in experiment [1], 0.63% in experiment [2] and -1.31% in experiment [3].
The corresponding values for `O=C(/C=C/c1c(Cl)cccc1Cl)NC1CCC(CN2CCC(Cc3cc4ccccc4[nH]3)CC2)CC1` (stereo unspecified) are 4.15%, 10.2% and 2.31%.
The corresponding values for `O=C(Nc1cccc(CN2CCCN(Cc3cccc(F)c3)CC2)c1)c1ccc(Cl)c(Cl)c1` are 4.11%, 2.83% and 6.5%.
Regarding `Cc1ccc(Nc2nc(C)cc(NCc3ccc(-n4ccnc4)cc3)n2)cc1`, the inhibition in experiment [1] came out at 5.83%; in experiment [2] it was 10.8%; in experiment [3], 10.4%.
Take `CN(C)Cc1ccc(-c2ccc3c(Nc4ccc(Oc5ccccn5)cc4)ccnc3c2)o1`: the inhibition in experiment [1] was 0.08%; in experiment [2], 4.31%; in experiment [3] it was 2.19%.
The corresponding values for `Cc1ccc(C)c(NC(=O)NCCNc2ccnc(Nc3ccc(F)cc3)n2)c1` are 17%, 13.1% and 6.47%.
On the same counts, the results for `COc1ccc(CN2CCC(CNCCc3c(Cl)cccc3Cl)CC2)cc1` are 7.06%, 8.38% and 9.64%.
Consider `CCCCCNC(=N)N/N=C/c1c[nH]c2ccc(OC)cc12`, for which the inhibition in experiment [1] is 1.71%; in experiment [2], 3.63%; in experiment [3], -0.13%.
For the compound `CCOc1cc(C)c(C2CCN(CCCCNC(=O)c3ccc(NC(=O)c4ccc(Cl)cc4)cc3)CC2)cc1C`, the inhibition in experiment [1] was -0.49%; in experiment [2] it was -0.72%; in experiment [3], -0.67%.
`Cc1ccc(N2C(=O)C3C(C2=O)C2(c4ccccc4)C(=O)C3(c3ccccc3)C(c3ccccc3)=C2c2ccccc2)cc1` (stereo unspecified): the inhibition in experiment [1] is 0.73%; in experiment [2], 0.67%; in experiment [3], -1.83%.
On the same counts, the results for `O=C1COc2ccccc2N1C/C=C(\CN1CCC(c2ccccc2)CC1)c1cc(Cl)cc(Cl)c1` are 1.77%, 1.99% and 1.69%.
Turning to `O=C(NC1CCC(CCN2CCc3ccc(-c4cnccn4)cc3CC2)CC1)c1cccc(-n2cccn2)c1` (stereo unspecified), the inhibition in experiment [1] was found to be 10.2%; in experiment [2] it was 7.38%; in experiment [3], 8.56%.
The corresponding values for `CCOc1ccc2nc3cc(N)ccc3c(N)c2c1` are 1.58%, 3.26% and 1.19%.
The corresponding values for `COC(=O)c1cccc(CNCc2cccc(-c3cccc(-c4nc5ccccc5[nH]4)c3)c2)c1` are 1.94%, 3.05% and 2.93%.
As to `CCc1cc2c(Sc3nc4ccccc4[nH]3)ncnc2s1`, the results for the inhibition in experiment [1], in experiment [2] and in experiment [3] were 0.94%, 0.97% and -0.12%, respectively.
For the compound `Cc1cc(NC(=O)CCCN2CCN(c3cccc(Cl)c3Cl)CC2)ccc1N1CCN(C(C)C)CC1`, the inhibition in experiment [1] is 9.52%; in experiment [2], 5.3%; in experiment [3] it was 4.97%.
On the same counts, the results for `COc1ccccc1CN1CCC(NC(=O)c2ccc(-c3ccc(N(C)C)cc3)s2)CC1` are 9.96%, 12.6% and 8.12%.
On the same counts, the results for `COc1ccc(-c2cccc(NC(=O)c3ccc(Cl)cc3)c2)cc1CN1CCC(O)CC1` are 5.4%, 0.09% and 1.8%.
Consider `CN(CCN)Cc1cccc(-c2cccc(-c3nc4cc(C(F)(F)F)ccc4[nH]3)c2)c1`, for which the inhibition in experiment [1] was 2.68%; in experiment [2], 2.47%; in experiment [3] it was 3.72%.
On the same counts, the results for `CCCc1ccc(Nc2nc(C)cc(N(CC)CCCN3CCCCC3)n2)cc1` are -3.11%, -2.14% and 0.52%.
On the same counts, the results for `O=C(NCCCCN1CCN(c2nsc3ccccc23)CC1)c1ccccc1C(=O)NCCCCN1CCN(c2nsc3ccccc23)CC1` are 2.17%, -0.52% and -0.08%.
As to `Oc1cccc(/C=N/Nc2ccnc3cc(Cl)ccc23)c1`, the inhibition in experiment [1] came to 4.49%; in experiment [2] it was 0.91%; in experiment [3], 3.14%.
For `CCCCC(=O)Nc1nonc1-c1ccc(OCC)c(OCC)c1`, the inhibition in experiment [1] is -0.29%; in experiment [2] it was -0.24%; in experiment [3], -4.47%.
The corresponding values for `CN(CCCCNC(=O)c1ccc(-c2ccccc2)cc1)C1CCc2c(O)cccc2C1` (stereo unspecified) are 2.79%, 2.13% and 1.18%.
The corresponding values for `CC(CN(C)C)C(=O)Nc1cccc(-c2ccc(-c3nc4cc(F)ccc4[nH]3)s2)c1` (stereo unspecified) are 3.85%, 2.55% and 4.47%.
For `CCCCC(O)c1cc(O)c2c(c1)OC(C)(C)CC2C1=CCN(Cc2ccc3ccccc3c2)CC1` (stereo unspecified), the inhibition in experiment [1] was -0.53%; in experiment [2] it was 1.5%; in experiment [3], 0.64%.
On to `CC(C)CNc1nc(N)nc2ccc3c(ccn3CC(C)C)c12`, for which the figures for the inhibition in experiment [1], in experiment [2] and in experiment [3] were 1.7%, -0.47% and -0.02%, respectively.
As for `COC(=O)c1cccc(CNCc2cccc(-c3cccc(-c4nc5cccc(C)c5[nH]4)c3)c2)c1`, the inhibition in experiment [1] was 9.22%; in experiment [2], 8.21%; in experiment [3], 6.67%.
Turning to `O=C(Nc1cccc(-c2nn3ncccc3c2-c2ccnc(Nc3cccc(C(F)(F)F)c3)n2)c1)c1c(F)cccc1F`, the inhibition was 2.16% in experiment [1], 3.08% in experiment [2] and -0.92% in experiment [3].
The corresponding values for `CCC(NC[C@@H](O)[C@H](Cc1ccccc1)NC(=O)c1cc(C2CCCC2)cc(N2CCCC2=O)c1)c1cccc(Cl)c1` (stereo partly specified) are 2.16%, 2.04% and 4.65%.
As to `O=C(Cc1c[nH]cn1)Nc1ccc(-c2ccc(-c3nc4ccccc4[nH]3)s2)cc1`, the inhibition in experiment [1] stood at 4.05%; in experiment [2], 5.17%; in experiment [3], 1.71%.
On the same counts, the results for `COc1cc2c(cc1C(F)(F)F)N(C(=O)Nc1cc(Br)cc(-c3cccnc3)c1)CC2` are 8.34%, 6.53% and 6.18%.
As to `CCc1nc(N)nc(N)c1-c1ccc2c(c1)CCCC2`, the inhibition in experiment [1] stood at 2.54%; in experiment [2], 3.35%; in experiment [3], 2%.
The corresponding values for `CC(=O)N1N=C(c2ccc(F)cc2)Sc2c1nc(C1CCCCC1)n2C(C)=O` are 8.37%, 6.09% and 7.07%.

The values above are taken from ChEMBL document CHEMBL3433997, “St. Jude Leishmania screening dataset” (2016).
